Laboratory results reported in PubChem BioAssay (Tox21).
Records with an inconclusive call do not appear. Calls of active or inactive are those of the source. Unless noted, the call rests on the fitted dose curve; in most records, active means well fitted curve in the direction sought with a large enough effect in the repeat runs; inconclusive means weak or mixed curves; inactive means no such curve, though single readings can be large; an effect the other way counts as inactive or inconclusive.

Tests used:
[1] = qHTS assay to identify small molecule antagonists of the androgen receptor (AR) signaling pathway using the MDA cell line in the presence of 0.5 nM R1881 - cell viability counter screen (AID 1259242); further: nearly all actives have a fitted effect of over 45% in size; further: potency means the concentration at half of the fitted maximal effect
In short: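 Counter screen for cytotoxicity run in the same wells as the AR antagonist reporter screen: MDA-kb2 cells were treated 16 hr with test compounds and 0.5 nM R1881, then live-cell protease activity was measured by fluorescence.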

[2] = biological target: Androgen receptor (Homo sapiens) (UniProt P10275); assay: qHTS assay to identify small molecule antagonists of the androgen receptor (AR) signaling pathway using the MDA cell line in the presence of 0.5 nM R1881 (AID 1259243); further: nearly all actives have a fitted effect of over 50% in size; further: potency means the concentration at half of the fitted maximal effect
Androgen receptor (Homo sapiens), sequence (P10275 whole entry, looked up): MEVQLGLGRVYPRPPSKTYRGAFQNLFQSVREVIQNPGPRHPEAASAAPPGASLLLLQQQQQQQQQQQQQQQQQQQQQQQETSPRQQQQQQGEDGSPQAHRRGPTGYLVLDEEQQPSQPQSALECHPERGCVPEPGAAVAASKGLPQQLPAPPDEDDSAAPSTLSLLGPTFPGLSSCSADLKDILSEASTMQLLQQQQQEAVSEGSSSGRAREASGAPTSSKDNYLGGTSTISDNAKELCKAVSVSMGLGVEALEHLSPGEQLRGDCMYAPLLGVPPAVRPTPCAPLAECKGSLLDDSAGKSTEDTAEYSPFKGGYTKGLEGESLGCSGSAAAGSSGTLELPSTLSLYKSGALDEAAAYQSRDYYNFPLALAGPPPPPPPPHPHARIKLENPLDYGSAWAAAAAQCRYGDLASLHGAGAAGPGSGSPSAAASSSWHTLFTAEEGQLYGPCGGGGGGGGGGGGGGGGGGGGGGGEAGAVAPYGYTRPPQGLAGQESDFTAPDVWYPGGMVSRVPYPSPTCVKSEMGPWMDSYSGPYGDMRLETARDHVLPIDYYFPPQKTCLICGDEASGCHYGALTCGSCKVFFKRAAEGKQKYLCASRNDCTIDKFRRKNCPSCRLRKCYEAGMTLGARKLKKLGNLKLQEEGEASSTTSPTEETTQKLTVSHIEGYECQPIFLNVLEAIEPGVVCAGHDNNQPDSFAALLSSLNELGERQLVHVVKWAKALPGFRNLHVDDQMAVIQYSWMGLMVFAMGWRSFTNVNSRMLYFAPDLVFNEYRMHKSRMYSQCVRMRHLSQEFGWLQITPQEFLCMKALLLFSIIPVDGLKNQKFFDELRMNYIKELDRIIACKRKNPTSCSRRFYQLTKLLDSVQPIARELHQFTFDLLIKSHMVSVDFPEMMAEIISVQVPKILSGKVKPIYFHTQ
In short: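 Luciferase luminescence is the read-out: compounds are tested for suppressing 0.5 nM R1881-driven MMTV reporter activity in MDA-kb2 cells after 16 hr at 37C.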

[3] = biological target: Estrogen receptor (Homo sapiens) (UniProt P03372); assay: qHTS assay to identify small molecule antagonists of the estrogen receptor alpha (ER-alpha) signaling pathway using the BG1 cell line in the presence of 0.1 nM 17-beta-estradiol (AID 1259244); further: nearly all actives have a fitted effect of over 50% in size; further: potency means the concentration at half of the fitted maximal effect
Estrogen receptor (Homo sapiens), sequence (P03372 whole entry, looked up): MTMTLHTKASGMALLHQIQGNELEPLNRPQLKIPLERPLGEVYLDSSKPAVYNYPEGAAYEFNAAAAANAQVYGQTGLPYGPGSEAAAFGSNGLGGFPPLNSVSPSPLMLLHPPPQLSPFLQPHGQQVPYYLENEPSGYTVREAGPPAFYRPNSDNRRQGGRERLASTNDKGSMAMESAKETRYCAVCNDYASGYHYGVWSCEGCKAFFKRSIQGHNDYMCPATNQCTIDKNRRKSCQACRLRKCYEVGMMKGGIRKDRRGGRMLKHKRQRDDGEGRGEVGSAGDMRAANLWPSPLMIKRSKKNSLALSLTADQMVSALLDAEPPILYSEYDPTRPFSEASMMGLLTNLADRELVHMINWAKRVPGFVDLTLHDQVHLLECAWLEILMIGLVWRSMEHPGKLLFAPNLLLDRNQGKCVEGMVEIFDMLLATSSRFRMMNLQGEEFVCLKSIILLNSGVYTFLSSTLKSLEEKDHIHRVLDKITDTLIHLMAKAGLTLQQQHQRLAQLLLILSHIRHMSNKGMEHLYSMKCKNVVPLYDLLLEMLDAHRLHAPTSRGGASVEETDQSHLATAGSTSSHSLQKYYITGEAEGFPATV
In short: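 Cells: VM7Luc4E2, endogenous ER-alpha, 4x ERE-luc stable. Pre-culture 5 d, phenol red-free, charcoal-stripped FBS. Plated 24 h, compound + E2 0.1 nM final, 22 h 37C/5% CO2. Readout ONE-Glo luminescence.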

[4] = qHTS assay to identify small molecule HDAC inhibitors (AID 1259364); further: top concentration of the series differs between compounds; nearly all actives have a fitted effect of over 45% in size
In short: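 Luminescence from a cell-permeant luminogenic class I/II HDAC substrate reports endogenous deacetylase activity in intact HCT-116 cells treated with compounds for 2 h.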

[5] = qHTS assay to identify small molecule HDAC inhibitors - cell viability counter screen (AID 1259365); further: series mostly up to about 92 µM; nearly all actives have a fitted effect of over 50% in size
In short: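 Wild-type HCT-116 cells were seeded at 1,500 per well, incubated overnight at 37 C, then exposed to compounds in DMSO for 2hr. Viability was read by CellTiter-Glo luminescence after 30min at room temperature.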

[6] = qHTS assay to identify small molecule antagonists of the sonic hedgehog signaling (Shh) pathway (AID 1259369; calls by dose curve; further: nearly all actives have a fitted effect of over 45% in size; further: potency means the concentration at half of the fitted maximal effect)
In short: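 3T3Gli1-Luc, conditioned-medium-stimulated, 24hr cpd, 37C/5% CO2; Gli1-driven firefly Luc luminescence after 30min RT with luciferase reagent. Cells plated 4hr before cpd.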

[7] = biological target: Estrogen receptor beta (Homo sapiens) (UniProt Q92731); assay: qHTS assay to identify small molecule antagonists of the estrogen receptor beta (ER-beta) signaling pathway (AID 1259378; active means well fitted inhibition curve with a large enough effect in the signal ratio in the repeat runs, not every such curve was filed as active; the % refers to the signal ratio; further: potency means the concentration at half of the fitted maximal effect)
Estrogen receptor beta (Homo sapiens), sequence (Q92731 whole entry, looked up): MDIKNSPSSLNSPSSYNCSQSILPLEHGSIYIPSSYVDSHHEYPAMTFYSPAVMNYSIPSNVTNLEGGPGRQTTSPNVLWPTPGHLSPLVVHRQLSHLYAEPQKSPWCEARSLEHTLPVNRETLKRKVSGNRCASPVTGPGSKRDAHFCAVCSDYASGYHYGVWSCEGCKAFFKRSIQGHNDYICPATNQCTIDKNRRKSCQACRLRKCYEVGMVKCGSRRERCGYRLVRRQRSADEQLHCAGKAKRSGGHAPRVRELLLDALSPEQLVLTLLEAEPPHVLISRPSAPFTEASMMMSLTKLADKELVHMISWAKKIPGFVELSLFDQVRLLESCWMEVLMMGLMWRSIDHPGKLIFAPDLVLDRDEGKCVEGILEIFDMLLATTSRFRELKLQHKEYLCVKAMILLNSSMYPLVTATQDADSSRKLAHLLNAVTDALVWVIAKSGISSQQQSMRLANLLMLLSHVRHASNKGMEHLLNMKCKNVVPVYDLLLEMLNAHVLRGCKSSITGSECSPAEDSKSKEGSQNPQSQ
In short: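 ER-beta-UAS-bla HEK293T cells in 2% charcoal-stripped FBS medium treated with compound plus 1nM final 17-beta-estradiol for 16 hr at 37C. Beta-lactamase reporter read by FRET substrate fluorescence after 2 hours at room temperature.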

[8] = qHTS assay to identify small molecule agonists of the androgen receptor (AR) signaling pathway in the presence of an antagonist - cell viability counter screen (AID 1259379); further: nearly all actives have a fitted effect of over 25% in size; further: potency means the concentration at half of the fitted maximal effect
In short: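 Cells: MDA-kb2 (MMTV-luc, AR and GR elements), 3,000/well, 5 hr settle. Added: nilutamide 3.0uM final, then compounds (15 conc.). Incubation: 16 hr, 37C, no CO2. Read-out: CellTiter-Fluor, 1 hr, fluorescence.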

[9] = qHTS assay to identify small molecule agonists of the estrogen receptor beta (ER-beta) signaling pathway - cell viability counter screen (AID 1259380); further: nearly all actives have a fitted effect of over 30% in size; further: potency means the concentration at half of the fitted maximal effect
In short: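 HEK293T ER-beta-UAS-bla; 2% CS-FBS; 6 hr pre-plate, 16 hr cpd at 37C/5% CO2; LiveBLAzer read first, then CellTiter-Glo 30 min RT, luminescence.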

[10] = biological target: Androgen receptor (Homo sapiens) (UniProt P10275); assay: qHTS assay to identify small molecule agonists of the androgen receptor (AR) signaling pathway in the presence of an antagonist (AID 1259381; calls by dose curve; further: nearly all actives have a fitted effect of over 15% in size)
In short: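 MDA-kb2 cells, 3,000/well, rested 5hr at 37C/0% CO2 → nilutamide 3.0uM final or buffer → compounds, 15 conc. → 16hr at 37C → ONE-Glo, 30min RT → luminescence.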

[11] = biological target: Estrogen receptor (Homo sapiens) (UniProt P03372); assay: qHTS assay to identify small molecule agonists of the estrogen receptor alpha (ER-alpha) signaling pathway in the presence of an antagonist (AID 1259383; calls by dose curve; further: top concentration of the series differs between compounds; nearly all actives have a fitted effect of over 15% in size)
In short: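 VM7Luc4E2, endog. ER-alpha + 4×ERE-luc; charcoal-stripped FBS, phenol red-free, 5 d; 24hr plating; +10.0nM ICI-182,780 (final); cpds 15 conc, 22hr, 37C/5% CO2; ONE-Glo luminescence.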

[12] = qHTS assay to identify small molecule agonists or antagonists of the thyroid stimulating hormone receptor (TSHR) signaling pathway - wild type cell line counter screen (AID 1259384; calls by dose curve)
In short: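 Wild-type Hek293 cells, 800/well, 18 h at 37C, then compound with Ro20-1724 for 30 min RT. cAMP by HTRF (cAMP-d2/anti-cAMP cryptate), 1 h RT, fluorescence read. 15 concentrations, triplicates.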

[13] = qHTS assay to identify small molecule antagonists of the estrogen receptor alpha (ER-alpha) signaling pathway using the BG1 cell line in the presence of 0.1 nM 17-beta-estradiol - cell viability counter screen (AID 1259241); further: nearly all actives have a fitted effect of over 40% in size
In short: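 VM7Luc4E2 cells (endogenous ER-alpha, 4×ERE-luciferase), hormone-starved 5 days in charcoal-stripped FBS, were treated with compounds plus 0.1 nM 17beta-estradiol for 22 hr at 37C; viability read in same wells as CellTiter-Fluor live-cell protease fluorescence.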

[14] = qHTS assay to identify small molecule agonists of the sonic hedgehog signaling (Shh) pathway - cell viability counter screen (AID 1259366); further: nearly all actives have a fitted effect of over 50% in size; further: potency means the concentration at half of the fitted maximal effect
In short: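 NIH/3T3-derived 3T3 Gli1-Luc cells (stable Gli1-responsive firefly luciferase reporter) were seeded, rested 4 hr at 37 C/5% CO2, then exposed to compounds in DMSO for 24 hr; viability was read by CellTiter-Fluor fluorescence in the same wells.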

[15] = qHTS assay to identify small molecule agonists of the sonic hedgehog signaling (Shh) pathway (AID 1259368; calls by dose curve; further: series mostly up to about 92 µM; nearly all actives have a fitted effect of over 15% in size)
In short: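 3T3Gli1-Luc (NIH/3T3 clone, stable Gli1-Luc); 4 hr pre-incubation, then cpd in DMSO 24 hr, 37 C/5% CO2; luciferase reagent 30 min RT; luminescence.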

[16] = qHTS assay to identify small molecule antagonists of the estrogen receptor beta (ER-beta) signaling pathway - cell viability counter screen (AID 1259382); further: series mostly up to about 92 µM; nearly all actives have a fitted effect of over 55% in size
In short: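 Cells: ER-beta-UAS-bla HEK293T, 2,000/well, 2% CS-FBS, 6 hr settle. Cpd + E2 (1nM final), 16 hr, 37C/5% CO2. Bla FRET substrate 2 hr RT, then CellTiter-Glo 30 min RT, luminescence.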

[17] = biological target: Thyrotropin receptor (Homo sapiens) (UniProt P16473); assay: qHTS assay to identify small molecule antagonists of the thyroid stimulating hormone receptor (TSHR) signaling pathway (AID 1259385; calls by dose curve; further: nearly all actives have a fitted effect of over 20% in size)
Thyrotropin receptor (Homo sapiens), sequence (P16473 whole entry, looked up): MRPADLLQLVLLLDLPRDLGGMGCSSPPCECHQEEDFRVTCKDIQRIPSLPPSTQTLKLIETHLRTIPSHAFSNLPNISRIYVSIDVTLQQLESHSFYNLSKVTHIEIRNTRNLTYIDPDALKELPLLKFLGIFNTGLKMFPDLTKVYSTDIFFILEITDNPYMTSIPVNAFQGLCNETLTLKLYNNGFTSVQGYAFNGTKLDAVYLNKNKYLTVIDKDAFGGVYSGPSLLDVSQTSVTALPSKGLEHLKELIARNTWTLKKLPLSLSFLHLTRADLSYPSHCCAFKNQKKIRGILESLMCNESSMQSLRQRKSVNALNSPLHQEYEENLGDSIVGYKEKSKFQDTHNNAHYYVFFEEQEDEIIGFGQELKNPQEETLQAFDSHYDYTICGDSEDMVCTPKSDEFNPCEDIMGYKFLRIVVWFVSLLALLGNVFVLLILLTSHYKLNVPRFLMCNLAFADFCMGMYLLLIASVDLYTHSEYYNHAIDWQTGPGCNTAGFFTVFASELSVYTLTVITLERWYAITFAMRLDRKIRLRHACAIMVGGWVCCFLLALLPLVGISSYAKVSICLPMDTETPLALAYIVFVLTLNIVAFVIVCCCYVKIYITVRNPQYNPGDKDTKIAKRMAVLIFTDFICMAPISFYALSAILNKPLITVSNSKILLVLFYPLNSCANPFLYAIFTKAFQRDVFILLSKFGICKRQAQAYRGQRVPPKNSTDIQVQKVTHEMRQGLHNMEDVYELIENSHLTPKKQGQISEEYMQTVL
In short: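 TSHR-HEK293 cells (800/well) plated 18 h, then compounds with Ro20-1724 and TSH at 1.5 ng/mL final, 30 min at room temperature. cAMP quantified by HTRF (cAMP-d2/anti-cAMP-cryptate, 1 h); 15 concentrations in triplicate.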

[18] = qHTS assay to identify small molecule antagonists of the sonic hedgehog signaling (Shh) pathway - cell viability counter screen (AID 1259367); further: nearly all actives have a fitted effect of over 55% in size
In short: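 Seed 3T3 Gli1-Luc cells at 2,000 per well; incubate 4 hr; add compound in DMSO, then conditioned medium; incubate at 37C with 5% CO2; add CellTiter-Fluor after 23 hr; read fluorescence 1 hr later.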

[19] = qHTS assay to identify small molecule phospholipidosis (PLD) inducers (AID 1259344; active means well fitted curve in the direction sought with a large enough effect; an effect the other way counts as inactive or inconclusive)
In short: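 Quantitative HTS in HepG2: compound plus LipidTOX Red dye for 24 h, paraformaldehyde fixation with Hoechst 33342, widefield high-content imaging; amiodarone as positive and DMSO as negative control.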

[20] = biological target: Estrogen receptor beta (Homo sapiens) (UniProt Q92731); assay: qHTS assay to identify small molecule agonists of the estrogen receptor beta (ER-beta) signaling pathway (AID 1259377; active means well fitted activation curve with a large enough effect in the signal ratio in the repeat runs, not every such curve was filed as active; the % refers to the signal ratio)
In short: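 ER-beta-UAS-bla HEK293T (GripTite) cells carrying a UAS-driven beta-lactamase reporter, in medium with 2% charcoal-stripped FBS, were exposed to compounds for 16 hr at 37C; LiveBLAzer B/G FRET substrate was then added and fluorescence read after 2 hours at room temperature.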
On the % scale 0 is the no-effect control and ±100 the full control effect.

CCCCC(O)(Cn1cncn1)c1ccc(Cl)cc1Cl (configuration not stated)
active: Potency [2] 54.4 µM | Potency [3] 61.1 µM | Potency [6] 19.3 µM | Potency [7] 48.5 µM | Potency [9] 68.5 µM
inactive: Potency [1] | Potency [4] | Potency [5] | Potency [8] | Potency [10] | Potency [11] | outcome [12]

CC(C)(Cl)[N+](=O)[O-]
inactive: Potency [13] | Potency [4] | Potency [5] | Potency [14] | Potency [15] | Potency [6] | Potency [8] | Potency [9] | Potency [16] | outcome [12] | Potency [17]

CCO[C@H]1O[C@@H]2OC3(C)CC[C@H]4[C@H](C)CC[C@@H]([C@H]1C)[C@@]24OO3
inactive: Potency [1] | Potency [4] | Potency [5] | Potency [14] | Potency [18] | Potency [15] | Potency [6] | Potency [7] | Potency [8] | Potency [9] | Potency [10] | Potency [16] | Potency [11]
active: Potency [2] 10.6 µM

COc1cc(CC(C)N)cc2c1OCO2 (configuration not stated)
inactive: Potency [1] | Potency [3] | outcome [19] | Potency [4] | Potency [5] | Potency [14] | Potency [18] | Potency [6] | Potency [20] | Potency [7] | Potency [8] | Potency [9] | Potency [16] | Potency [11] | outcome [12] | Potency [17]

COC(C)(C)CCC[C@H](C)C/C=C/C(C)=C/C(=O)OC(C)C
inactive: Potency [1] | Potency [2] | Potency [5] | Potency [14] | Potency [18] | Potency [15] | Potency [6] | Potency [20] | Potency [7] | Potency [8] | Potency [9] | Potency [10] | Potency [16] | outcome [12] | Potency [17]

O=C1NCN(c2ccccc2)C12CCN(CCCOc1ccc(F)cc1)CC2
active: Potency [3] 7.5 µM
inactive: Potency [1] | outcome [19] | Potency [4] | Potency [5] | Potency [18] | Potency [15] | Potency [11]

NS(=O)(=O)C(F)(F)C(F)(F)C(F)(F)C(F)(F)C(F)(F)C(F)(F)C(F)(F)C(F)(F)F
inactive: Potency [1] | Potency [2] | Potency [4] | Potency [5] | Potency [14] | Potency [18] | Potency [20] | Potency [8] | Potency [10] | Potency [11] | outcome [12] | Potency [17]
active: Potency [9] 68.6 µM

CC(C)N(C(=O)COc1nnc(C(F)(F)F)s1)c1ccc(F)cc1
inactive: Potency [1] | Potency [3] | Potency [4] | Potency [5] | Potency [14] | Potency [18] | Potency [15] | Potency [20] | Potency [8] | Potency [16] | Potency [11] | outcome [12] | Potency [17]

S=C=NCc1ccccc1
inactive: Potency [1] | Potency [4] | Potency [5] | Potency [14] | Potency [18] | Potency [15] | Potency [6] | Potency [20] | Potency [10] | Potency [16] | outcome [12] | Potency [17]
active: Potency [2] 27.6 µM | Potency [7] 49.1 µM

CC(Cl)C(C)Cl (configuration not stated)
inactive: Potency [1] | Potency [3] | Potency [4] | Potency [5] | Potency [14] | Potency [18] | Potency [20] | Potency [7] | Potency [8] | Potency [9] | Potency [16] | Potency [11]

O=C(C(Cl)(Cl)Cl)C(Cl)(Cl)Cl
inactive: Potency [1] | Potency [2] | Potency [4] | Potency [5] | Potency [14] | Potency [18] | Potency [15] | Potency [6] | Potency [10] | Potency [16] | Potency [11]

O=[Se]=O
inactive: Potency [13] | Potency [4] | Potency [5] | Potency [14] | Potency [18] | Potency [15] | Potency [20] | Potency [7] | Potency [9] | Potency [16] | Potency [11] | outcome [12] | Potency [17]
active: Potency [8] 9.62 µM

CC(C)(OO)c1ccccc1
inactive: Potency [1] | Potency [3] | Potency [4] | Potency [5] | Potency [14] | Potency [18] | Potency [15] | Potency [8] | Potency [16] | Potency [11] | outcome [12] | Potency [17]

C[C@@H]1CC[C@H]2[C@@H](C)C(=O)O[C@@H]3O[C@@]4(C)CC[C@@H]1[C@]32OO4
inactive: Potency [1] | Potency [2] | outcome [19] | Potency [4] | Potency [5] | Potency [14] | Potency [18] | Potency [15] | Potency [7] | Potency [8] | Potency [9] | Potency [10] | Potency [16] | outcome [12] | Potency [17]

CCOS(C)(=O)=O
inactive: Potency [13] | Potency [4] | Potency [5] | Potency [14] | Potency [18] | Potency [15] | Potency [6] | Potency [8] | Potency [9] | Potency [16] | outcome [12] | Potency [17]

COC1=CC(=O)O[C@@H](CCc2ccccc2)C1
active: Potency [2] 40.1 µM
inactive: Potency [1] | Potency [5] | Potency [15] | Potency [6] | Potency [7] | Potency [8] | Potency [10] | Potency [16] | outcome [12] | Potency [17]

C[C@H]1CNCCc2ccc(Cl)cc21
inactive: Potency [1] | Potency [3] | PLD induction [19] 0.0663% [at 7.66 µM] | Potency [4] | Potency [5] | Potency [14] | Potency [18] | Potency [15] | Potency [6] | Potency [7] | Potency [8] | Potency [11] | outcome [12] | Potency [17]

CO/C=C(/C(=O)OC)c1ccccc1COc1cccc(C(F)(F)F)n1
active: Potency [1] 6.85 µM | Potency [6] 0.544 µM | Potency [7] 3.85 µM | Potency [8] 5.44 µM | Potency [9] 4.85 µM
inactive: Potency [4] | Potency [5] | Potency [14] | Potency [18] | Potency [15] | Potency [20] | Potency [16] | Potency [11] | outcome [12]

CC(c1ccc(O)cc1)(c1ccc(O)cc1)c1ccc(O)cc1
inactive: Potency [1] | Potency [4] | Potency [5] | Potency [15] | Potency [11]
active: Potency [14] 61.1 µM
